What all share (parameters): scale not given: direction of the effect not stated beside the values
Experiment [1] has as its target Protein translocase subunit SecA (Escherichia coli (strain K12)) (UniProt P10408). In words: Assay to Identify E. coli SecA ATPase Inhibitors. It is filed as functional. To be noted: 30 µM.
Experiment [2] deals with T1, Ubiquitin-activating enzyme e1, putative (Leishmania donovani (strain BPK282A1)) (UniProt E9BSI1).
T1 sequence (whole entry): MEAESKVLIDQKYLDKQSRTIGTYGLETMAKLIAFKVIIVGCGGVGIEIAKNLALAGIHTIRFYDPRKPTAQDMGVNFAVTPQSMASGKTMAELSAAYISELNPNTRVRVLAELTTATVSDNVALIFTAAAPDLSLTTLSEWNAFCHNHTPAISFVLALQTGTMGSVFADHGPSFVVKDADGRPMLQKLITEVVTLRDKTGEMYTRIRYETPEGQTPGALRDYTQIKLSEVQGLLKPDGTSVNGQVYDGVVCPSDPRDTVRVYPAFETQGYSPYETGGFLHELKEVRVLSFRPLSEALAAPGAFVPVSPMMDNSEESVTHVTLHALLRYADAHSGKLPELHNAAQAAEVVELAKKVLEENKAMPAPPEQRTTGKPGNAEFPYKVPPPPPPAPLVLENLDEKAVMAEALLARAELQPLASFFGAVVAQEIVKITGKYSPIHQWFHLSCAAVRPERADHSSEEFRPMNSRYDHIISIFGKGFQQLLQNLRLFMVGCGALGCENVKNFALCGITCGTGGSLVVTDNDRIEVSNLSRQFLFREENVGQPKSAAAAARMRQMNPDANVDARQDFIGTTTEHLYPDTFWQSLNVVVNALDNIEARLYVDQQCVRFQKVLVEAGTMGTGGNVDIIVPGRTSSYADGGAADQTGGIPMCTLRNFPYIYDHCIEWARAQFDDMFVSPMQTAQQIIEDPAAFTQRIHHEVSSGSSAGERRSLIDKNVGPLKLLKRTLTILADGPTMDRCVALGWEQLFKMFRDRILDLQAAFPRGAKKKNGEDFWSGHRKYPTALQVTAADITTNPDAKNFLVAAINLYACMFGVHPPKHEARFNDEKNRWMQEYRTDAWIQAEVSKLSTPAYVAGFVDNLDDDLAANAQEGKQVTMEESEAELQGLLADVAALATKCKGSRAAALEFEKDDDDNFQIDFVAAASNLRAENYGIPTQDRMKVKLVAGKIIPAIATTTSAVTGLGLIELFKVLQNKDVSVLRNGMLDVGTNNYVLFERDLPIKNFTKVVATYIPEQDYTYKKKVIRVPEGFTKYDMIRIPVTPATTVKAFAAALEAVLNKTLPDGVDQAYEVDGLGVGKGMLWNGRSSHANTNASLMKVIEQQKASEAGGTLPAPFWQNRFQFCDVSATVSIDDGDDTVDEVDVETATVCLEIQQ
Nature of the experiment: Leishmania donovani Ubiquitin Activating Enzyme (LdE1). It is filed as functional. To be noted: 30 µM.

In experiment [3] the target is AMP-activated protein kinase, AMPK (Homo sapiens) (UniProt P54646+O43741+P54619+Q9UGJ0+Q9Y478+Q13131+Q9UGI9). In words: AMP-dependent Kinase enzyme assay. An in vitro enzyme assay that detects ADP turnover that is directly proportional to AMPK activity. This uses naive AMPK that is activated during the assay with MK-8722. The experiment is classed as functional. To be noted: 30 µM.

The target in experiment [4] is Sialic acid-binding Ig-like lectin 9 (Homo sapiens) (UniProt Q9Y336). In words: Hs-Siglec9 ALPHAscreen SOP 20170721. Conditions: 10 µM. A general note: Bead proximity is the source of the signal in Alpha formats.
Sialic acid-binding Ig-like lectin 9 (Homo sapiens), sequence (Q9Y336 whole entry): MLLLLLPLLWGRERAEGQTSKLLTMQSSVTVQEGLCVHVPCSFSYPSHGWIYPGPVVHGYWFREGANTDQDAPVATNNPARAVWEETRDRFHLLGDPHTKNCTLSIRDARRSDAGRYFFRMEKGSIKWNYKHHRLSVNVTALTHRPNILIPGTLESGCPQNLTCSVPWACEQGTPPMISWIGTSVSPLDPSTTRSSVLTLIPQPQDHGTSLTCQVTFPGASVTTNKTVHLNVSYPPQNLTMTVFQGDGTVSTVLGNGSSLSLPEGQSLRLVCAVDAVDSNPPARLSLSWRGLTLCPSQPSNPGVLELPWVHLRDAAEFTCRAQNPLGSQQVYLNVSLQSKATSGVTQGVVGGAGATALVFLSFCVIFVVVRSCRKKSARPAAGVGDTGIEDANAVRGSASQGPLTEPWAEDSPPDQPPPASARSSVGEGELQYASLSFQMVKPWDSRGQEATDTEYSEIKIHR
A further experiment deals with Trypanosoma cruzi. In words: Trypanosoma cruzi phosphomannomutase and mannose-1-phosphate guanylyltransferase assay. It is filed as functional. Conditions: 10 µM.
In experiment [5] the target is T2, Arginase-2, mitochondrial (Homo sapiens) (UniProt P78540).
T2 sequence (whole entry): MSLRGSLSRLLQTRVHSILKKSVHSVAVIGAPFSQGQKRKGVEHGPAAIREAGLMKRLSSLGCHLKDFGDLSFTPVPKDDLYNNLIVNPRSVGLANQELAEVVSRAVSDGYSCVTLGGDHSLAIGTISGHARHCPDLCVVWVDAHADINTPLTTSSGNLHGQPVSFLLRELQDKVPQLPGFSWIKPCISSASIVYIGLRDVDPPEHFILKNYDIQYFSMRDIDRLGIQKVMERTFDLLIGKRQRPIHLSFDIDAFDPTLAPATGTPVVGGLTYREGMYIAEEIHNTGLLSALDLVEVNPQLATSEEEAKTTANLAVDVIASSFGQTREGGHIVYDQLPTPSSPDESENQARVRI
Nature of the experiment: in vitro enzyme assay to detect the production of urea directly proportional to the activity of Arginase II. Note: in the data most compounds retested in dose-response had high values. It is filed as functional. Conditions: 33.3 µM.

Experiment [6] concerns the target T3, Proteasome subunit beta (Trypanosoma cruzi) (UniProt O96673).
T3 sequence (whole entry): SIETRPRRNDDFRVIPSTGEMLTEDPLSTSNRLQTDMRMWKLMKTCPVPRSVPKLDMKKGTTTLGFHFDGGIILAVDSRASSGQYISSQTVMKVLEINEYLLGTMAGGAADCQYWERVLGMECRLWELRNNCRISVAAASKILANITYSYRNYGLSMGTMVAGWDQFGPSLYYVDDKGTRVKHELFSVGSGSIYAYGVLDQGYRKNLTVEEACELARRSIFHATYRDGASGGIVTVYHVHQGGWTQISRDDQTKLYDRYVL
Nature of the experiment: Trypanosoma cruzi proteasome chymotrypsin-like activity (TcProtChymo) assay. Note: in the data most compounds retested in dose-response had high values. It is filed as functional. To be noted: 9.37 µM.

The species named for a further experiment is Homo sapiens. In words: To identify inhibition of the IFN signalling (Jak-Stat) pathway via expression of an eGFP reporter gene under the control of an IFN-stimulated response element (ISRE) containing MxA promoter. To be noted: 30 µM. The experiment is classed as functional. A general note: A reporter such as luciferase makes a cellular process visible.

For experiment [7], the target named is T4, Tyrosyl-tRNA synthetase, putative (Trypanosoma cruzi (strain CL Brener)) (UniProt Q4DSP6).
T4 sequence (whole entry): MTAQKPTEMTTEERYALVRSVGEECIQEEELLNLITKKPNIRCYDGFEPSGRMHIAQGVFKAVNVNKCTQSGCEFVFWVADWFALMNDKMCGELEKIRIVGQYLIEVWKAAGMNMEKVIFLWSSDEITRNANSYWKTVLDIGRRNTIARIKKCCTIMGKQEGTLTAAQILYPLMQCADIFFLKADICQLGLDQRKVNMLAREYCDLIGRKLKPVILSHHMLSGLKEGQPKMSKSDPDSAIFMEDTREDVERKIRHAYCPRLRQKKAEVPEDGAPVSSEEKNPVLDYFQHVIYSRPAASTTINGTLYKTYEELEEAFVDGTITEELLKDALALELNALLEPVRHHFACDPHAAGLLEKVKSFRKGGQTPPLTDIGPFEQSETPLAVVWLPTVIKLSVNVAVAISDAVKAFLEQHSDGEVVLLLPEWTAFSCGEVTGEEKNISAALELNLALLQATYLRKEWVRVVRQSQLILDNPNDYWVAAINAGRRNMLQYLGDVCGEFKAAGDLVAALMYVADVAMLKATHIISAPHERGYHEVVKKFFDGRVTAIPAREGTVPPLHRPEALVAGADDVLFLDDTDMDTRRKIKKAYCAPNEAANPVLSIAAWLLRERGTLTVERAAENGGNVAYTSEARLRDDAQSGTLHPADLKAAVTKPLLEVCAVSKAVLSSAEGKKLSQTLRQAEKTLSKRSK
Nature of the experiment: Trypanosoma cruzi tyrosyl tRNA synthetase (TcYRS) _High Tyrosine SOP. Note: in the data most compounds retested in dose-response had high values. It is filed as functional. Conditions: 30 µM.

The target of experiment [8] is T4, Tyrosyl-tRNA synthetase, putative (Trypanosoma cruzi (strain CL Brener)). In words: Trypanosoma cruzi tyrosyl tRNA synthetase (TcYRS) SOP. Conditions: 30 µM. It is filed as functional.
In experiment [9] the target is Chromo domain-containing protein 1 (Saccharomyces cerevisiae (strain ATCC 204508 / S288c) (Baker's yeast)) (UniProt P32657). In words: ScCHD-1 Enzyme Inhibition Assay. Note: in the data most compounds retested in dose-response had high values. The experiment is classed as functional. Conditions: 30 µM.
Chromo domain-containing protein 1 (Saccharomyces cerevisiae (strain ATCC 204508 / S288c) (Baker's yeast)), sequence (P32657 whole entry, the tested form may be a part): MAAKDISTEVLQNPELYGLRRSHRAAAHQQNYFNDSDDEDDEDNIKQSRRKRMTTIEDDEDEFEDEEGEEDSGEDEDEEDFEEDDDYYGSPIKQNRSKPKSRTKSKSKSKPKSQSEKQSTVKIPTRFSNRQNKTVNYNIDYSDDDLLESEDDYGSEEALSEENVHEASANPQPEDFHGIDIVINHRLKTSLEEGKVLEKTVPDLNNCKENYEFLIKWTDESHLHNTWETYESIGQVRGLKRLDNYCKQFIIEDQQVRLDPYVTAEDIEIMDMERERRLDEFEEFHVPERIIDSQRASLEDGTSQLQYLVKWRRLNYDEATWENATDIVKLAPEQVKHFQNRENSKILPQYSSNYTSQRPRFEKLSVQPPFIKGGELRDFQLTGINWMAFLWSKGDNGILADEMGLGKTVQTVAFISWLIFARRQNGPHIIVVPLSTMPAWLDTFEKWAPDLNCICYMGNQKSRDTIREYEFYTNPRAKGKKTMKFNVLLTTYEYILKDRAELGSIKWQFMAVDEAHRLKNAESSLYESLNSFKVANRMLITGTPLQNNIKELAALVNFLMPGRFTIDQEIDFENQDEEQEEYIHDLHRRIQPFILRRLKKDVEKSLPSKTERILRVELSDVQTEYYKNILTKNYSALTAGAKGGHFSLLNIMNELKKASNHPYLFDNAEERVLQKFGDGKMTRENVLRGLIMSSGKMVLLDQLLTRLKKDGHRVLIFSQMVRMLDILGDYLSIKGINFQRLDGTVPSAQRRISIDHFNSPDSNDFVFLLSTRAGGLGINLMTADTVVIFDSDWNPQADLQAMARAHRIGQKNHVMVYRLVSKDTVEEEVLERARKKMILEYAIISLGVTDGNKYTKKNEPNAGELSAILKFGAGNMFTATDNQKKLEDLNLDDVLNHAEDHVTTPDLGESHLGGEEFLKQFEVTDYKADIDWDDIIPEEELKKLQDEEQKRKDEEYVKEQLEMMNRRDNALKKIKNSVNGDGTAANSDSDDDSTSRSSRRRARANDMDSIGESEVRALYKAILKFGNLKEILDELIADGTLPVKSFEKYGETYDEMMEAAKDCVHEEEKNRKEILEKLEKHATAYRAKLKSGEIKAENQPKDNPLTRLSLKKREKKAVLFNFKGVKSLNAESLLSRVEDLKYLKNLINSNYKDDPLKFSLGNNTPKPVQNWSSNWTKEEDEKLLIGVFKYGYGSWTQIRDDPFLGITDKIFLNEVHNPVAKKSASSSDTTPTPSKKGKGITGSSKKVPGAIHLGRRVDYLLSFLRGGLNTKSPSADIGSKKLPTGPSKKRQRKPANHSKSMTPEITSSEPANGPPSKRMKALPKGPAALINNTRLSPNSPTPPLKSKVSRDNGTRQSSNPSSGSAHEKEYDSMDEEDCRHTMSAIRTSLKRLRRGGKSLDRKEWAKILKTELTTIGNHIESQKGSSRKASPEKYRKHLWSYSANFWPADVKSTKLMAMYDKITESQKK

For some of these results: Measured potencies and affinities stand elsewhere.

This note sets out measurements from ChEMBL document CHEMBL3988442, “University of Dundee, Small-Polar-MMV Screening Library” (2021).

Protein translocase subunit SecA (Escherichia coli (strain K12)), sequence (P10408 whole entry): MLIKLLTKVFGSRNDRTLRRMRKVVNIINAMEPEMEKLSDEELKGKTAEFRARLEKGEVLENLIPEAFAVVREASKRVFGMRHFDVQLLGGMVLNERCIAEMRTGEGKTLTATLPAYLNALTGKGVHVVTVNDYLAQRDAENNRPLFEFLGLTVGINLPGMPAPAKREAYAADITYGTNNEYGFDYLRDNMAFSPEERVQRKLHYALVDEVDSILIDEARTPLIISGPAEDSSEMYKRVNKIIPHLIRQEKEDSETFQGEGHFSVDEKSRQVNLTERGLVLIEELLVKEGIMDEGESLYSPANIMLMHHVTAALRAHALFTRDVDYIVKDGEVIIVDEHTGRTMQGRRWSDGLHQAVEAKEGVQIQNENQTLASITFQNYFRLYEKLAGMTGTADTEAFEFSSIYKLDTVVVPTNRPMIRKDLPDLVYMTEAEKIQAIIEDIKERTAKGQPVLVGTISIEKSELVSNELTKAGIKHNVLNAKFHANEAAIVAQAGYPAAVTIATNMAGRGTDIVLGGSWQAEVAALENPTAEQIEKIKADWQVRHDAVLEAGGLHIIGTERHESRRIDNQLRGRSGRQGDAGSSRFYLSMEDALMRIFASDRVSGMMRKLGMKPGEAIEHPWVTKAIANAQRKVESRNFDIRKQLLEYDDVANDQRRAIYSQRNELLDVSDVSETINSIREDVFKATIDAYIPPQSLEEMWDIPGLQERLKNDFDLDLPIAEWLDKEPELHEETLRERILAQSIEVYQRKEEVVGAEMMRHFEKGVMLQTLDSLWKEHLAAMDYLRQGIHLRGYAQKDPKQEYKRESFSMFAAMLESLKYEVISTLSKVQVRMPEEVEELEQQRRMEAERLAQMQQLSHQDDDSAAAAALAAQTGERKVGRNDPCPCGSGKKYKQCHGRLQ

For the molecule `CC(C)c1cc(NC(=O)CN2CCc3ccccc3C2)on1`, the Percent Effect in [1] is -4.45%; in experiment [2], 28.6%; in experiment [3] it was -1.59%; in experiment [4], 2.02%; in the experiment with Trypanosoma cruzi, 5.99%; in experiment [5], -2.85%. The Percent Effect was 10.6% in experiment [6]; 14.1% in the experiment listed under Homo sapiens; 7.77% in [7]; 26.8% in experiment [8]; -12.1% in experiment [9].
Consider `COCCNC(=O)C1(c2ccccc2C)CCOCC1`, for which the Percent Effect in experiment [1] was -6.97%; in experiment [2] it was 2.7%; in experiment [3], -2.99%; in [4], -1.02%; in the experiment on Trypanosoma cruzi it was -5%; in experiment [5] it was 4.81%. Also, the Percent Effect is 0.18% in experiment [6]; 13.2% in the experiment listed under Homo sapiens; 0.493% in experiment [7]; -6.17% in experiment [8]; -1.03% in experiment [9].
As for `CN(C)C(=O)c1ccc(CNC(=O)NCCN(C)C2CCCC2)cc1`, the Percent Effect is -0.464% in [1]; 16.2% in experiment [2]; -9.52% in [3]; -5.04% in experiment [4]; -3.87% with Trypanosoma cruzi; -2.81% in experiment [5]. The Percent Effect in experiment [6] is 5.41%; in the experiment listed under Homo sapiens it was 22.8%; in experiment [7] it was 7.39%; in experiment [8], 18.5%; in [9] it was -6.9%.
For `CN(C)c1cc(C(=O)NCCc2n[nH]c(=O)[nH]2)ccn1`, the Percent Effect in experiment [1] was -2.65%; in experiment [2] it was 2.63%; in experiment [3], 5.52%; in experiment [4], 7.32%; in the experiment with Trypanosoma cruzi, -0.487%; in experiment [5], 4.73%. Further, the Percent Effect in [6] is 7.38%; in the experiment listed under Homo sapiens, 5.92%; in experiment [7], 3.19%; in experiment [8] it was 5.2%; in [9] it was -2.56%.
`COc1ccc(CNC(C)c2cccc(Cl)c2)c(OC)c1OC` (stereo not drawn): the Percent Effect is -1.96% in [1]; 10.7% in [2]; -5.69% in experiment [3]; 5.99% in experiment [4]; 6.52% in the experiment with Trypanosoma cruzi; 4.69% in experiment [5]. Moreover, the Percent Effect is 5.58% in [6]; 16.5% in the experiment listed under Homo sapiens; 0.546% in [7]; 6.17% in experiment [8]; -1.65% in experiment [9].
Take `CC1CCN(S(=O)(=O)NCCCn2cncn2)CC1`: the Percent Effect in experiment [1] was -3.76%; in [2], 6.33%; in experiment [3] it was 3.29%; in [4], 1.98%; in the experiment on Trypanosoma cruzi, 1.33%; in [5], 5.38%. Also, the Percent Effect in experiment [6] is 5.49%; in the experiment filed under Homo sapiens, 23.8%; in experiment [7] it was 5.21%; in experiment [8], 12.7%; in experiment [9], -7.93%.
Consider `CCc1nnc(Nc2cccc(C3CCN(CCO)CC3)n2)s1`, for which the Percent Effect was -7.83% in [1]; 12.2% in [2]; 0.559% in experiment [3]; 1.33% in [4]; 1.58% in the experiment with Trypanosoma cruzi; -2.55% in [5]. For the same molecule, the Percent Effect in experiment [6] was 14%; in the experiment filed under Homo sapiens, 24%; in [7] it was 2.15%; in experiment [8] it was 11.7%; in experiment [9], -26.9%.
For the molecule `Cc1cc(CN(Cc2cccs2)CC2CCCO2)no1` (stereo not drawn), the Percent Effect in experiment [1] was -4.05%; in [2] it was 1.27%; in experiment [3], 10.8%; in experiment [4] it was 3.07%; in the experiment on Trypanosoma cruzi, -1.33%; in experiment [5], 4.95%. The Percent Effect was 6% in [6]; 6.19% in the experiment filed under Homo sapiens; -5.21% in [7]; 0% in experiment [8]; 16.7% in [9].
